Growth data for 15 molecules are collected here from PubChem BioAssay (NCI).

“And” between values parts separate entries of the source, which are not always exact repeats. Equal values may be shown once. About 83,000 compounds went through this panel and 20% of them were active in at least one assay; those are over-represented in the sample as a whole.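 Cells were grown in 96-well plates and exposed to the test compound at a single concentration for 48 hours; results are reported as percent growth, with values below 10 considered active.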 The source made the active and inactive calls.

What all share (experiment): NCI-60 one-dose screen, 48 h (100 = growth as untreated, 0 = no growth, -100 = all killed)
Common to all, as to details: 10 µM unless noted

Test [1] concerns HT29 colon.
For test [2], the system named is SNB-75 CNS.
The test system of test [3] is SNB-19 CNS.
Test [4] relates to U251 CNS.
Test [5] deals with PC-3 prostate.
Test [6] has as its system SK-MEL-5 melanoma.
The test system of test [7] is UACC-62 melanoma.
Test [8] has as its system LOX IMVI melanoma.
Test [9] relates to SK-MEL-28 melanoma.

As for `CC1=CC(=O)c2cccc(NC3=NCCO3)c21`, the growth in test [1] was 101% (inactive); in [2], 84.6% (inactive); in [3], 104% (inactive); in [4], 99.5% (inactive); in [5], 89.1% (inactive); in test [6], 98.2% (inactive). Also, the growth is 87.8% (inactive) in test [7], 98.4% (inactive) in [8] and 108% (inactive) in [9].
As for `Cc1ccc(NC(=S)N/C=C(\c2ccccc2)S(=O)Cc2ccccc2)c(C)c1` (stereo unspecified), the growth is 108% (inactive) in [1]; 87.2% (inactive) in test [2]; 100% (inactive) in test [3]; 87.9% (inactive) in test [4]; 86% (inactive) in test [5]; 98.7% (inactive) in test [6]. The growth is 92.2% (inactive) in test [7], 102% (inactive) in test [8] and 112% (inactive) in [9].
For `O=C(Nc1ccccc1)OCC(CN1CCCCC1)OC(=O)Nc1ccccc1` (stereo unspecified), the growth in [1] is 69.6% (inactive) and 87.2% (inactive); in test [2], 56.4% (inactive) and 80.6% (inactive); in test [3], 90.9% (inactive) and 92.8% (inactive); in test [4], 67.7% (inactive) and 91.1% (inactive); in test [5] it was 75.5% (inactive); in test [6], 60.5% (inactive) and 93.7% (inactive). The growth in [7] is 80.7% (inactive) and 101% (inactive); in test [9], 91.5% (inactive) and 105% (inactive).
In the case of `Cc1cc(-c2ccc(N=Nc3c(C)nn(-c4ccc(S(=O)(=O)O)cc4)c3O)c(C)c2)ccc1N=Nc1ccc(O)c(C(=O)O)c1`, the growth was 115% (inactive) in test [1]; 99.9% (inactive) in test [2]; 99.9% (inactive) in test [3]; 99.1% (inactive) in test [4]; 98.2% (inactive) in test [5]; 98.7% (inactive) in [6]. Moreover, the growth in test [7] was 91.2% (inactive); in test [8], 95.4% (inactive); in test [9] it was 106% (inactive).
Take `O=[N+]([O-])c1cccc2ccc(N/N=C/c3ccccc3O)nc12`: the growth was 93.3% (inactive) and 106% (inactive) in test [1]; 67.8% (inactive) and 87.9% (inactive) in [2]; 99.3% (inactive) and 108% (inactive) in test [3]; 93.7% (inactive) and 98.6% (inactive) in test [4]; 76.1% (inactive) and 84.4% (inactive) in test [5]; 88% (inactive) and 90.9% (inactive) in test [6]. The growth in test [7] was 85.5% (inactive) and 94.6% (inactive); in test [9], 134% (inactive) and 109% (inactive).
For the molecule `C/C(=C\c1ccccc1)C(O)C(=O)c1nc2ccc([N+](=O)[O-])cc2[nH]c1=O` (stereo unspecified), the growth in test [1] is 102% (inactive); in [2] it was 88.6% (inactive); in test [3], 85.5% (inactive); in [4] it was 83.2% (inactive); in test [5], 79.7% (inactive); in [6] it was 82.6% (inactive). Besides, the growth was 72.3% (inactive) in test [7], 75.9% (inactive) in [8] and 112% (inactive) in test [9].
In the case of `CC(CN(C)C)CN1c2ccccc2Sc2ccccc21` (stereo unspecified), the growth was 56.1% (inactive) and 71.1% (inactive) and 67.4% (inactive) in test [1]; 64.2% (inactive) and 60.6% (inactive) and 43.4% (inactive) in [2]; 94.6% (inactive) and 80.4% (inactive) and 91.2% (inactive) in [3]; 73.4% (inactive) and 87.5% (inactive) and 76.9% (inactive) in test [4]; 63.7% (inactive) and -49.1% (active) and 52.7% (inactive) in test [5]; 87.1% (inactive) and 74% (inactive) and 89.3% (inactive) in test [6]. Further, the growth was 92.8% (inactive) and 65.9% (inactive) in [7]; 80.6% (inactive) and 83.5% (inactive) and 73.2% (inactive) in test [8]; 87.6% (inactive) and 113% (inactive) and 68.2% (inactive) in test [9].
On to `COC(=O)c1nc(=S)[nH]c(C(=O)OC)c1C(=O)c1ccc(OC)cc1`, for which the growth in test [1] is 106% (inactive); in test [2], 101% (inactive); in test [3], 101% (inactive); in test [4] it was 108% (inactive); in test [5], 93% (inactive); in test [6], 97.3% (inactive). Also, the figures for the growth in test [7], in test [8] and in test [9] were 95.9% (inactive), 94.8% (inactive) and 109% (inactive), respectively.
As to `CCCCCc1cc[n+](CC(=O)c2ccccc2)cc1`, the growth in test [1] was 99.7% (inactive) and 105% (inactive); in [2], 92.6% (inactive); in test [3], 93.4% (inactive) and 107% (inactive); in test [4] it was 103% (inactive) and 105% (inactive); in test [5] it was 85.6% (inactive) and 91.1% (inactive); in test [6] it was 96% (inactive) and 89.5% (inactive). Further, the growth is 98.7% (inactive) and 101% (inactive) in test [7]; 93.8% (inactive) and 98.6% (inactive) in [8]; 128% (inactive) and 109% (inactive) in test [9].
On to `CCN(CC)CCNC(=O)c1ccc(NCN2C(=O)NC(c3ccccc3)(c3ccccc3)C2=O)cc1`, for which the growth is 108% (inactive) and 112% (inactive) in [1]; 103% (inactive) and 97.1% (inactive) in test [2]; 109% (inactive) and 105% (inactive) in [3]; 95.2% (inactive) and 102% (inactive) in test [4]; 97.6% (inactive) and 93% (inactive) in test [5]; 101% (inactive) and 109% (inactive) in [6]. Moreover, the growth is 104% (inactive) and 97% (inactive) in test [7]; 95.1% (inactive) and 97.6% (inactive) in [8]; 117% (inactive) in test [9].
Take `Oc1ccc(O)c(-c2ccccc2)c1`: the growth in test [1] was 102% (inactive); in test [2], 58.2% (inactive); in [3] it was 67.5% (inactive); in [4], 41.4% (inactive); in test [5] it was 64.3% (inactive); in test [6], 42.9% (inactive). Further, the growth was 71.3% (inactive) in [7], 49.3% (inactive) in test [8] and 77.4% (inactive) in test [9].
Regarding `O=S(=O)(O)c1ccc2cc(O)ccc2c1`, the growth is 103% (inactive) in test [1]; 93.6% (inactive) in [2]; 109% (inactive) in test [3]; 98.7% (inactive) in test [4]; 94.7% (inactive) in test [5]; 96.8% (inactive) in [6]. The growth in [7] is 99.7% (inactive); in test [9], 117% (inactive).
Take `COc1ccc(/C=C/C(=O)O)cc1OC`: the growth in [1] was 106% (inactive) and 97.3% (inactive); in test [2], 96.5% (inactive) and 103% (inactive); in test [3] it was 102% (inactive) and 107% (inactive); in test [4] it was 100% (inactive) and 103% (inactive); in test [5], 95.1% (inactive) and 98.3% (inactive); in [6], 98% (inactive) and 97.9% (inactive). Moreover, the growth in test [7] is 98.9% (inactive) and 97.5% (inactive); in [8], 100% (inactive) and 98.9% (inactive); in test [9], 111% (inactive) and 115% (inactive).
Regarding `c1ccc2c[n+](Cc3ccc4ccccc4n3)ccc2c1`, the growth was 57.2% (inactive) in [1]; 79.7% (inactive) in [2]; 71.2% (inactive) in [3]; 55.4% (inactive) in [4]; 50.9% (inactive) in test [5]; 15.1% (inactive) in [6]. In addition, the values for the growth in [7] and in test [9] were 90% (inactive) and 87.6% (inactive), respectively.
For `COc1ccccc1OCC(O)CO` (stereo unspecified), the growth in [1] was 100% (inactive) and 103% (inactive); in test [2], 87.7% (inactive) and 90.7% (inactive); in [3] it was 96.4% (inactive) and 84.9% (inactive); in [4], 96.9% (inactive) and 81.3% (inactive); in [5] it was 52.3% (inactive) and 91.5% (inactive); in test [6], 104% (inactive) and 100% (inactive). The growth was 100% (inactive) in test [7]; 99.5% (inactive) and 100% (inactive) in test [8]; 95.5% (inactive) and 108% (inactive) in test [9].
